# Data taken from the supplement of paper PMC13380429.
# Values without a mark were called inactive.
# System: Vero E6 infected with SARS-CoV-2
# Assay: inhibition of SARS-CoV-2 cytopathic effect; higher = more antiviral protection, active = above 15
# Conditions: 48 h
SMILES,inhibition of SARS-CoV-2 cytopathic effect (1 nM) [%],inhibition of SARS-CoV-2 cytopathic effect (8.33 nM) [%],inhibition of SARS-CoV-2 cytopathic effect (100 nM),inhibition of SARS-CoV-2 cytopathic effect (833.33 nM) [%],inhibition of SARS-CoV-2 cytopathic effect (10000 nM) [%]
C[C@]12CC[C@@H]3c4ccc(O)cc4C[C@@H](CCCCCCCCC[S+]([O-])CCCC(F)(F)C(F)(F)F)[C@H]3[C@@H]1CC[C@@H]2O (stereo not given in full) [fulvestrant],-1.55,-1.22,0.63%,-0.23,-0.95
O=C(CO)[C@@H](O)[C@@H](O)[C@H](O)CO [tagatose],-1.77,-0.71,-0.15%,-0.41,0.74
O=C(O)c1ccc2nc(-c3cc(Cl)cc(Cl)c3)oc2c1 [tafamidis-meglumine],-0.14,-0.38,-1.04%,1.34,0.08
O=C1NCN(c2ccccc2)C12CCN(CCCC(c1ccc(F)cc1)c1ccc(F)cc1)CC2 [fluspirilene],0.39,-2.06,-3.28%,-5.63,10.3
O=C(CCCN1CC=C(n2c(=O)[nH]c3ccccc32)CC1)c1ccc(F)cc1 [droperidol],-0.89,3.34,0.3%,-0.44,-2
N[C@@H](CSCCCO)C(=O)O [fudosteine],0.08,1.3,0.76%,1.15,-1.74
CC(C)(C)S(=O)(=O)N[C@H]1CC[C@H](C(=O)Nc2ccc(C(F)(F)F)cn2)CC1 [velneperit],2.37,-0.93,-0.23%,-1.55,-1.63
Cc1cc2c(C(N)=O)cccc2n1-c1nc2c(c(NCc3ccccc3)n1)COCC2,1.91,-0.78,-2.17%,11.2,-31.7
CCc1c2c(nc3ccc(OC(=O)N4CCC(N5CCCCC5)CC4)cc13)-c1cc3c(c(=O)n1C2)COC(=O)[C@]3(O)CC [irinotecan],-2.2,1.89,1.85%,1.56,-0.23
CC1(C)S[C@@H]2[C@H](NC(=O)C(C(=O)O)c3ccccc3)C(=O)N2[C@H]1C(=O)O (stereo not given in full) [carbenicillin],2.76,1.83,0.55%,2.42,0.1
Cc1ccnc(NC(=O)C(C)c2cccc(C(=O)c3ccccc3)c2)c1 (stereo not given) [piketoprofen],0.01,0.74,2.28%,-1.34,3.81
O=C(Oc1cc(S(=O)(=O)c2ccccc2)ccc1[N+](=O)[O-])c1ccc(Cl)cc1,0.83,0.6,-2.99%,-0.23,-0.09
c1ccc(CCNc2nc(-c3ccccc3)cs2)cc1 [fanetizole],-2.03,1.7,-2.73%,-0.64,1.58
S=C=Nc1ccc(N=C=S)cc1 [bitoscanate],-1.75,0.45,-0.83%,0.38,-2.58
CCn1cc(C(=O)O)c(=O)c2cnc(N3CCCC3)nc21 [piromidic-acid],-0.85,1.01,0.19%,-0.21,-1.75
CC(=O)N(CC(O)CO)c1c(I)c(C(=O)NCCO)c(I)c(C(=O)NCC(O)CO)c1I (stereo not given) [ioxilan],1.8,0.19,-2.31%,-1.98,-0.58
CC[C@H]1CN2CCc3cc(OC)c(OC)cc3[C@@H]2C[C@@H]1C[C@H]1NCCc2cc(OC)c(OC)cc21 [emetine],1.59,2.17,36.2% (active),11.6,-11.1
CC1=C(/C=C/C(C)=C/C=C/C(C)=C/C(=O)Nc2ccc(O)cc2)C(C)(C)CCC1 [fenretinide],2.01,1.04,0.95%,-0.67,2.45
CCNC(=O)[C@H]1O[C@@H](n2cnc3c(N)nc(NCCc4ccc(CCC(=O)O)cc4)nc32)[C@H](O)[C@@H]1O,-1.55,-1.11,-2.43%,-1.74,1.23
